The structures appear in SMILES notation. Compounds without any hit were thinned out: in the full panel of roughly 83,000, 20% have a hit.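 The test compound was applied at a single concentration to cells in 96-well plates for 48 hours, and percent growth was recorded.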 Calls of active or inactive are those of the source.

This assay deals with NCI-H522 lung. The assay is described as follows: NCI-60 one-dose screen, 48 h (100 = growth as untreated, 0 = no growth, -100 = all killed). The following applies: 10 µM unless noted. The method, then:
Growth inhibition of the NCI-H522 human Non-Small Cell Lung tumor cell line is measured as a screen for anti-cancer activity. Cells are grown in 96 well plates and exposed to the test compound for 48 hours. Compounds are tested at a single concentration, which is 10^-5 M for most compounds. The reported endpoint is percent growth (GI% or GIPRCNT), where numbers from 0 - 100% represent growth inhibition, and numbers from -100% - 0 represent cell death. For example, a value of 40 represents 60% growth inhibition. A value of 0 means no net growth occurred over the course of the experiment. A value of -40 indicates 40% of cells at the beginning of the experiment died by the end of the experiment. A value of -100 means all cells are dead at the end of the experiment.
NCI-60 Human Tumor Cell Lines Screen was performed using the standard one-dose NCI protocol, which is described in more detail at https://dtp.cancer.gov/discovery_development/nci-60/default.htm.
Compounds with GIPRCNT values below 10 were considered active. Activity score was based on GIPRCNT using the following formula: […]
Score is 0 for GIPRCNT values of 100 or above, 50 for GIPRCNT values of 0, and 100 for GIPRCNT values of -100.
On to `Oc1c(CN2CCC(N3CCCCC3)CC2)cc(Cc2cc(CN3CCC(N4CCCCC4)CC3)c(O)c3ncccc23)c2cccnc12`, for which the growth was -34.7% (active).

For `CC1(C)C(N)=Nc2cc(OCCCN3Cc4ccccc4C3)c(OCC3CC3)cc21`, the growth was 59.6% (inactive).

In the case of `CCCCNC(=O)Oc1ccc(/C(=C(/C)Cc2ccc(OC)cc2)c2ccc(OCCN3CCCCCC3)cc2)cc1`, the growth was 68.5% (inactive).

In the case of `COc1cccc(-c2cc(-c3cccc(Cl)c3)c(C#N)c(=O)[nH]2)c1`, the growth was 62.2% (inactive).

Turning to `COc1ccc2c(c1)CCc1[nH]nc(-c3cc(OC)c(OC)c(OC)c3)c1-2`, the growth is -22.3% (active).

Consider `CC(C)=CCNc1ncnc2c1ncn2C1OC(CO)C(O)C1O` (stereo not given), for which the growth was -54.2% [1 mM] (active).

In the case of `Cc1cn(-c2cc(NC(=O)c3cncc(C#Cc4c(N)ncc5ccc(F)cc45)c3)cc(C(F)(F)F)c2)cn1`, the growth is 58.1% (inactive).

Consider `OCCNCCNC(Cc1ccc(Cl)cc1)c1ccccc1` (stereo not given), for which the growth was 64.1% (inactive).

Take `O=C(N=Nc1c(O)[nH]c2ccccc12)Nc1ccc(F)cc1`: the growth was 78.5% (inactive).

As to `Cc1ccc2nc(/C(C#N)=C(/CCCO)NC(Cc3ccccc3)C(=O)OCc3ccccc3)[nH]c(=O)c2c1` (stereo not given), the growth was 112% (inactive).

As for `Clc1ccccc1-c1cnn2cc(-c3ccccc3)cnc12`, the growth is 77.3% (inactive).

`Cc1ccc(/C=C/C(=O)c2cccc(OCCCOc3cccc(C(=O)/C=C/c4ccc(C)cc4)c3)c2)cc1`: the growth was 76.2% (inactive).

Turning to `COc1cc(Cl)c(C)cc1NC(=O)c1cc2ccccc2cc1O`, the growth was -11.5% (active).

For the compound `COc1ccc(C(=O)c2cc3c(N)c(C(=O)Nc4ccccc4)sc3nc2C)cc1`, the growth is 9.62% (active).

As for `C#CC#CC#CC#CC#CC#CC#CC#CCC1OC[C@H](COC(=O)O[C@@H](C(=O)O[C@H]2C[C@@]3(O)[C@@H](OC(=O)c4ccccc4)[C@@H]4[C@]5(OC(C)=O)CO[C@@H]5C[C@H](O)[C@@]4(C)C(=O)[C@H](OC(C)=O)C(=C2C)C3(C)C)[C@@H](NC(=O)c2ccccc2)c2ccccc2)O1` (stereo not given in full), the growth was 42.4% (inactive).

For the compound `Cc1ccc(N2C(=O)CCC2=O)cc1`, the growth is 74.2% (inactive).

As for `C=C(C)[C@@H]1CC[C@]2(C(=O)N3CCN(C)CC3)CC[C@]3(C)[C@H](CC[C@@H]4[C@@]5(C)CC[C@H](OC(=O)c6ccccc6C(=O)O)C(C)(C)[C@@H]5CC[C@]43C)[C@@H]12`, the growth was 84.2% (inactive).

As for `O=C1Nc2ccccc2C1(c1c[nH]c2ccccc12)c1c[nH]c2ccccc12`, the growth was 21.6% (inactive).

For `N#C/C(=C\c1ccc(-c2cccc(C(F)(F)F)c2)o1)c1ccccc1`, the growth was 84.6% (inactive).

On to `CCN1CCN(c2cc(C)nc(N(CCNc3ccnc4cc(Cl)ccc34)Cc3ccc4c(c3)OCO4)n2)CC1`, for which the growth was -81.7% (active).

`Fc1cc(Nc2ccc3c(OCCCN4CCOCC4)cccc3n2)ccc1Cl`: the growth is -15.5% (active).

Regarding `O=C1C(Nc2ccccn2)=C(I)C(=O)c2ncccc21`, the growth is -63.1% (active).

In the case of `CN1CCN(CCOc2ccc(-c3cnc4c(-c5cccc(F)c5F)cnn4c3)cc2)CC1`, the growth was 88.6% (inactive).

Turning to `CCOC(=O)c1[nH]c2c(c1C)-c1[nH]c(=O)c(S(=O)(=O)c3ccccc3)cc1SC2`, the growth is -0.182% [100 µM] (active).

Consider `Cc1ccc(C=C2C(=O)NC(=O)NC2=O)cc1`, for which the growth is 85.9% (inactive).

`CCOC(=O)CC1CSC(Nc2ccccc2)=N1` (stereo not given): the growth is 94.9% (inactive).

As to `Cc1ccc2c(=O)cc(C(=O)Nc3sc4c(c3C(=O)NCc3cccnc3)CCCC4)oc2c1C`, the growth is 100% (inactive).

As for `COc1cc(-c2nc3sccn3c2-c2ccnc(NCCNS(=O)(=O)c3ccc(Cl)cc3)n2)ccc1F`, the growth is 1.16% (active).

Take `O=C(Nc1ccccc1O)c1ccc(CNC(=O)c2ccsc2Nc2ccnc(C(F)(F)F)c2)cc1`: the growth was -24% (active).

On to `COc1cccc(Nc2ncnc3cc(NC(=O)CCl)ccc23)c1`, for which the growth was -77.4% (active).

In the case of `N[C@H]1CCC[C@@H]1NCCCCN1C(=O)c2cccc3cc([N+](=O)[O-])cc(c23)C1=O`, the growth is 38.4% (inactive).

Consider `COc1ccc(C#Cc2ccc(=O)oc2-c2cc(OC)c(OC)c(OC)c2)cc1O`, for which the growth was 20.6% (inactive).

As for `C[C@]1(O)CC(=O)[C@]2(O)C3=C(C=C[C@]2(O)C1)C(=O)c1c(O)cccc1C3=O`, the growth was -59.5% (active).

For `Cc1ccc(C)c2c(C)c(C(=O)Nc3cccc(-n4cccn4)c3)oc12`, the growth is 32% [50 µM] (inactive).

Regarding `C=C1C(=O)O[C@H]2[C@H]1CC/C(COC(=O)/C=C/C(=O)OC/C1=C/CC[C@@]3(C)O[C@H]3[C@H]3OC(=O)C(=C)[C@@H]3CC1)=C\CC[C@@]1(C)O[C@@H]21`, the growth is -32% (active).

For `CCN1C(=O)N(CC)C2C1NN=c1s/c(=C\c3ccc(C(F)(F)F)cc3)c(=O)n12` (stereo not given), the growth is -10.5% (active).

Regarding `O=C1NC(=O)/C(=C/c2c(-c3ccccc3)nc3sc(COc4ccccc4)nn23)S1`, the growth was 83.6% (inactive).

With `Cc1n[nH]c2ccc(Br)cc2c1=O`, the growth was 83.6% (inactive).

Regarding `Fc1cccc(-c2ccc3c(c2)C2(CCNCC2)CN3)c1`, the growth was 90.4% (inactive).

For the compound `O=S1(=O)C=C(c2ccccc2)C(c2ccccc2)=C1`, the growth was -70.7% (active).

The values above are taken from PubChem BioAssay (NCI).
